# Results published in the supplement of paper PMC9942566.
# ± gives the standard deviation of the averaged measurements.
# System: Serratia marcescens K904 PosmB-luxCDABE reporter (pMQ747)
# Experiment: PosmB-lux reporter fold induction (RLU/OD600 relative to no-compound control), highest over Biolog concentrations; higher = stronger reporter activation
# Details: ΔrcsB mutant CMS5177; 4 h
# Description: (§1)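 Serratia marcescens K904 (wild type) or its isogenic ΔrcsB mutant, carrying the Rcs-dependent PosmB-luxCDABE reporter plasmid pMQ747, was grown in LB at OD600 0.1 in Biolog Phenotype MicroArray plates PM11-20 for 4 h at 30-32°C. Each compound is present at 3-4 proprietary concentrations (not stated); per the Fig. S1 legend the value given is the highest fold over those wells. Three independent trials.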
row,Structure (SMILES),PosmB-lux reporter fold induction
1,"O=[N+]([O-])c1ccc(-[n+]2nc(-c3ccccc3)nn2-c2ccc(I)cc2)cc1 [iodonitro tetrazolium violet] (Biolog plate: PM19, well positions: D5-8)",0.242 ± 0.11
2,"NCC(=O)NO [glycine hydroxamate] (Biolog plate: PM16, well positions: H1-4)",2.02 ± 0.63
3,"NC(=O)c1cc[n+](CC2=C(C(=O)[O-])N3C(=O)[C@@H](NC(=O)[C@@H](c4ccccc4)S(=O)(=O)O)[C@H]3SC2)cc1 [cefsulodin] (Biolog plate: PM17, well positions: H1-4)",1.35 ± 0.096
4,"O=C(O)c1ccccc1S [Thiosalicylic acid] (Biolog plate: PM17, well positions: A9-12)",0.982 ± 0.15
5,"[Na+].[O]=[V](=[O])[O-] [Sodium metavanadate] (Biolog plate: PM14, well positions: F9-12)",1.84 ± 1
6,"CC(C)NCC(O)COc1cccc2ccccc12 (racemic) [D,L-propranolol] (Biolog plate: PM20, well positions: B5-8)",1.24 ± 0.19
7,"CN(C)[C@@H]1C(O)=C(C(=O)NCN2CCCC2)C(=O)[C@@]2(O)C(O)=C3C(=O)c4c(O)cccc4[C@@](C)(O)[C@H]3C[C@@H]12 [Rolitetracycline] (Biolog plate: PM13, well positions: D9-12)",1.73 ± 0.11
8,"CO[C@H]1C[C@H](O[C@H]2[C@H](C)[C@@H](O[C@@H]3O[C@H](C)C[C@H](N(C)C)[C@H]3O)[C@@H](C)C[C@@]3(CO3)C(=O)[C@H](C)[C@@H](O)[C@@H](C)[C@@H](C)OC(=O)[C@@H]2C)O[C@@H](C)[C@@H]1O [Oleandomycin] (Biolog plate: PM15, well positions: F5-8)",2.18 ± 0.57

# System: Serratia marcescens K904 PosmB-luxCDABE reporter (pMQ747)
# Experiment: PosmB-lux reporter fold induction (RLU/OD600 relative to no-compound control), highest over Biolog concentrations; higher = stronger Rcs reporter activation
# Details: wild type K904; 4 h
# Description: as §1
row,Structure (SMILES),PosmB-lux reporter fold induction
1,"O=[N+]([O-])c1ccc(-[n+]2nc(-c3ccccc3)nn2-c2ccc(I)cc2)cc1 [iodonitro tetrazolium violet] (Biolog plate: PM19, well positions: D5-8)",0.511 ± 0.27
2,"Cc1ccc2c(Cl)cc(Cl)c(O)c2n1 [5,7-Dichloro-8-hydroxy-quinaldine] (Biolog plate: PM15, well positions: B9-12)",2.01 ± 0.87
3,"NCC(=O)NO [glycine hydroxamate] (Biolog plate: PM16, well positions: H1-4)",2.05 ± 0.2
4,"CC1=CC(=O)c2ccccc2C1=O [Menadione] (Biolog plate: PM15, well positions: G9-12)",3.74 ± 0.73
5,"NC(=O)c1cc[n+](CC2=C(C(=O)[O-])N3C(=O)[C@@H](NC(=O)[C@@H](c4ccccc4)S(=O)(=O)O)[C@H]3SC2)cc1 [cefsulodin] (Biolog plate: PM17, well positions: H1-4)",18.5 ± 17
6,"NC(CO)C(=O)NO (racemic) [D,L-Serine hydroxamate] (Biolog plate: PM12, well positions: C9-12)",3.63 ± 0.5
7,"O=C(O)c1ccccc1S [Thiosalicylic acid] (Biolog plate: PM17, well positions: A9-12)",1.12 ± 0.27
8,"CO[C@H]1/C=C/O[C@@]2(C)Oc3c(C)c(O)c4c(O)c(cc(O)c4c3C2=O)NC(=O)/C(C)=C\C=C\[C@H](C)[C@H](O)[C@@H](C)[C@@H](O)[C@@H](C)[C@H](OC(C)=O)[C@@H]1C [rifamycin SV] (Biolog plate: PM16, well positions: E9-12)",4.24 ± 0.58
9,"CCC(C)CCCC(=O)N[C@@H](CCN)C(=O)N[C@H](C(=O)N[C@@H](CCN)C(=O)N[C@H]1CCNC(=O)[C@H]([C@@H](C)O)NC(=O)[C@H](CCN)NC(=O)[C@H](CCN)NC(=O)[C@H](CC(C)C)NC(=O)[C@@H](CC(C)C)NC(=O)[C@H](CCN)NC1=O)[C@@H](C)O (stereo partly specified) [Colistin] (Biolog plate: PM11, well positions: C5-8)",2.54 ± 0.89
10,"NC(=O)NO [Hydroxyurea] (Biolog plate: PM15, well positions: H5-8)",13.1 ± 1.9
11,"CN(C)CCCN1c2ccccc2Sc2ccc(Cl)cc21 [chlorpromazine] (Biolog plate: PM17, well positions: D9-12)",2 ± 0.77
12,"[Na+].[O]=[V](=[O])[O-] [Sodium metavanadate] (Biolog plate: PM14, well positions: F9-12)",3.94 ± 1.2
13,"CO/N=C(\C(=O)N[C@@H]1C(=O)N2C(C(=O)O)=C(CSc3nc(=O)c(O)nn3C)CS[C@H]12)c1csc(N)n1 [Ceftriaxone] (Biolog plate: PM11, well positions: G1-4)",1.64 ± 0.43
14,"CN[C@@H]1[C@@H](O[C@H]2O[C@H](CO)[C@@H](N)[C@H](O)[C@H]2O)OC2C[C@@H](N)[C@@H](O[C@H]3[C@H](O)[C@@H](O)[C@H](N)C[C@@H]3N)OC2[C@@H]1O (stereo partly specified) [apramycin] (Biolog plate: PM20, well positions: A5-8)",1.85 ± 0.71
15,"CO[C@@]1(NC(=O)CSCC#N)C(=O)N2C(C(=O)O)=C(CSc3nnnn3C)CS[C@@H]21 [Cefmetazole] (Biolog plate: PM15, well positions: A9-12)",1.21 ± 0.23
16,"CC(C)NCC(O)COc1cccc2ccccc12 (racemic) [D,L-propranolol] (Biolog plate: PM20, well positions: B5-8)",5.54 ± 2.8
17,"O=C(N[C@H](CO)[C@H](O)c1ccc([N+](=O)[O-])cc1)C(Cl)Cl [Chloramphenicol] (Biolog plate: PM11, well positions: F1-4)",1.4 ± 0.62

row,Structure (SMILES),PosmB-lux reporter fold induction
1,"COc1cc(Cc2cnc(N)nc2N)cc(OC)c1OC [trimethoprim] (Biolog plate: PM16, well positions: B9-12)",1.93 ± 0.91
2,"Nc1ccn(C2OC(CO)C(O)C2O)c(=O)n1 [Cytosine-1-beta-D-arabino-furanoside] (Biolog plate: PM13, well positions: E1-4)",1.5 ± 0.15
3,"CN(C)c1ccc(O)c2c1C[C@H]1C[C@H]3[C@H](N(C)C)C(O)=C(C(N)=O)C(=O)[C@@]3(O)C(O)=C1C2=O [Minocycline] (Biolog plate: PM11, well positions: C9-12)",2.54 ± 0.15
4,"CCn1cc(C(=O)O)c(=O)c2ccc(C)nc21 [Nalidixic Acid] (Biolog plate: PM11, well positions: E9-12)",3.44 ± 0.51
5,"C[C@H]1c2cccc(O)c2C(=O)C2=C(O)[C@]3(O)C(=O)C(C(N)=O)=C(O)[C@@H](N(C)C)[C@@H]3[C@@H](O)[C@@H]21 [Doxycycline] (Biolog plate: PM13, well positions: C5-8)",1.48 ± 0.11
6,"CS(=O)(=O)c1ccc([C@@H](O)[C@@H](CO)NC(=O)C(Cl)Cl)cc1 [thiamphenicol] (Biolog plate: PM18, well positions: A9-12)",0.659 ± 0.017
7,"O=C([O-])c1ccccc1O.[Na+] [sodium salicylate (NSAID)] (Biolog plate: PM17, well positions: B1-4)",5.52 ± 2
8,"CN(C)[C@@H]1C(O)=C(C(=O)NCN2CCCC2)C(=O)[C@@]2(O)C(O)=C3C(=O)c4c(O)cccc4[C@@](C)(O)[C@H]3C[C@@H]12 [Rolitetracycline] (Biolog plate: PM13, well positions: D9-12)",1.49 ± 0.23
9,"S=c1nc[nH]c2nc[nH]c12 [6-Mercapto-purine] (Biolog plate: PM13, well positions: C1-4)",1.6 ± 0.2
10,"CNC(C)C1CCC(N)C(OC2C(N)CC(N)C(OC3OCC(C)(O)C(NC)C3O)C2O)O1 (stereo unspecified) [Gentamicin] (Biolog plate: PM11, well positions: G5-8)",1.41 ± 0.081
11,"Cn1cnc([N+](=O)[O-])c1Sc1ncnc2[nH]cnc12 [azathioprine] (Biolog plate: PM18, well positions: B9-12)",0.797 ± 0.12
12,"CCn1cc(C(=O)O)c(=O)c2cc(F)c(N3CCNC(C)C3)c(F)c21 (stereo unspecified) [Lomefloxacin] (Biolog plate: PM11, well positions: B9-12)",1.5 ± 0.2
13,"CCC[C@@H]1C[C@@H](C(=O)N[C@@H]([C@H]2O[C@H](SC)[C@H](O)[C@@H](O)[C@H]2O)[C@@H](C)O)N(C)C1 [Lincomycin] (Biolog plate: PM11, well positions: A9-12)",1.16 ± 0.14
14,"CO[C@H]1C[C@H](O[C@H]2[C@H](C)[C@@H](O[C@@H]3O[C@H](C)C[C@H](N(C)C)[C@H]3O)[C@@H](C)C[C@@]3(CO3)C(=O)[C@H](C)[C@@H](O)[C@@H](C)[C@@H](C)OC(=O)[C@@H]2C)O[C@@H](C)[C@@H]1O [Oleandomycin] (Biolog plate: PM15, well positions: F5-8)",3.29 ± 1.7
15,"c1ccc(-c2nn(-c3ccccc3)[n+](-c3cccc4ccccc34)n2)cc1 [tetrazolium violet] (Biolog plate: PM20, well positions: B9-12)",0.453 ± 0.17
16,"Oc1c(Cl)cc(Cl)c(Cl)c1Cc1c(O)c(Cl)cc(Cl)c1Cl [hexa-chlorophene] (Biolog plate: PM20, well positions: E9-12)",1.62 ± 0.6
